Laboratory results: PubChem BioAssay (NCI)
This is part of a sample that, as a whole, favours compounds with a hit. Of some 79,000 tested, about 15% had one in any assay. A number with no mark means an inactive call. Calls of active or inactive are those of the source. No stated cut-off is given here; in the data, active means growth inhibition above about 70%; inactive means the rest.

Legend:
[1] = NCI Yeast Anticancer Drug Screen. Data for the rad50 strain (AID 155);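 further: 0% = growth of vehicle-only cultures of the same strain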; settings: S. cerevisiae rad50 strain growth inhibition, active compounds read high
In short: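 Compounds were tested on a yeast strain with an engineered DNA damage repair alteration; the reported value is growth inhibition normalised to vehicle treatment.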

[2] = NCI Yeast Anticancer Drug Screen. Data for the mec2-1 strain (AID 157); settings: S. cerevisiae mec2-1 strain, active compounds read high
In short: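 Mutant yeast (mec2-1) grown with compound; growth inhibition relative to vehicle control reported.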

[3] = NCI Yeast Anticancer Drug Screen. Data for the sgs1 mgt1 strain (AID 161);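 further: 0% = growth of cultures given vehicle only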; settings: S. cerevisiae sgs1 mgt1 strain, active compounds read high
In short: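 Growth of a repair-deficient yeast mutant was monitored after compound treatment and expressed as inhibition relative to vehicle-treated cultures.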

[4] = NCI Yeast Anticancer Drug Screen. Data for the cln2 rad14 strain (AID 165);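 further: 0% = growth equal to vehicle treated cultures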; settings: S. cerevisiae cln2 rad14 strain, active compounds read high
In short: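 Readout is yeast growth inhibition versus vehicle-treated controls, using a strain with cln2 and rad14 alterations exposed to compound.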

[5] = NCI Yeast Anticancer Drug Screen. Data for the bub3 strain (AID 167); settings: S. cerevisiae bub3 mutant strain, active compounds read high
In short: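 Growth of a checkpoint-deficient yeast mutant is measured after compound exposure. Values represent inhibition relative to vehicle.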

[6] = NCI Yeast Anticancer Drug Screen. Data for the mlh1 rad18 strain (AID 175); settings: S. cerevisiae mlh1 rad18 strain growth inhibition, active compounds read high
In short: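 Genetically defined yeast (DNA repair-deficient) exposed to compounds; growth inhibition determined relative to vehicle.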

[7] = at 5.0 µM (retest, dose inferred, filed as 0.5)
[8] = at 50.0 µM (retest, dose inferred, filed as 5.0)

SMILES | growth inhibition [1, 7] | growth inhibition [1, 8] | growth inhibition ([1]; at 50.0 µM) | growth inhibition [2, 7] | growth inhibition [2, 8] | growth inhibition ([2]; at 50.0 µM) | growth inhibition [3, 7] | growth inhibition [3, 8] | growth inhibition ([3]; at 50.0 µM) | growth inhibition [4, 7] | growth inhibition [4, 8] | growth inhibition ([4]; at 50.0 µM) | growth inhibition [5, 7] | growth inhibition [5, 8] | growth inhibition ([5]; at 50.0 µM) | growth inhibition [6, 7] | growth inhibition [6, 8] | growth inhibition ([6]; at 50.0 µM)
NNC(=S)Nc1ccccc1 | 3% | 5% | -7.25% | -3% | 1% | 79.9% (active) | -1% | 1% | -14.6% | 5% | -4% | -28.9% | 1% | -1% | 2.2% | -1% | 10% | 8.05%
O=C1C(=O)N(c2ccccc2)N=C1N=Nc1ccccc1 | 4% | 33% | 90.4% (active) | 8% | 80% (active) | 86.7% (active) | 14% | 63% | 96.2% (active) | 2% | 43% | 41.8% | 14% | 73% (active) | 69% | 14% | 77% (active) | 56%
c1ccc(Oc2ccc(Nc3c4ccccc4nc4ccccc34)cc2)cc1 | 85% (active) | 57% | 45.9% | 4% | 70% (active) | 30% | 17% | 84% (active) | 76.2% (active) | 3% | 62% | 31.9% | -4% | 81% (active) | 28.6% | 13% | 91% (active) | 27.1%
COc1ccc(C2Oc3ccc(Cl)cc3C=C2[N+](=O)[O-])cc1 (stereo not given) | 99% (active) | 93% (active) | 80.4% (active) | 99% (active) | 95% (active) | 87.1% (active) | 99% (active) | 95% (active) | 82.5% (active) | 99% (active) | 93% (active) | 83.2% (active) | 99% (active) | 94% (active) | 84.4% (active) | 99% (active) | 95% (active) | 79% (active)
Cc1cn(C(C#N)=C(C#N)C#N)c2ccccc12 | 0% | 25% | 14.4% | 6% | 11% | 22.5% | -8% | 32% | -4.65% | -2% | 26% | -37.4% | -2% | -3% | 18.2% | 1% | 16% | -16.2%
C[N+]1(Cc2ccc([N+](=O)[O-])cc2)CCC[C@H]1c1ccc[n+](Cc2ccc([N+](=O)[O-])cc2)c1 (stereo not given in full) | 0% | 27% | 10.2% | -1% | 13% | 8.85% | -15% | -2% | 65.1% | -7% | 0% | 63.2% | 2% | 11% | 9.65% | -28% | 24% | 84.6% (active)
O=C(N/N=C/c1ccccc1O)C1Cc2ccccc2C1C(Cl)Cl (stereo not given) | 51% | 97% (active) | 88% (active) | 36% | 98% (active) | 91.3% (active) | 47% | 99% (active) | 93% (active) | 31% | 95% (active) | 89.5% (active) | 45% | 82% (active) | 90.7% (active) | 59% | 98% (active) | 90.8% (active)
Nc1ccc(S(=O)(=O)Nc2ccccc2)cc1 | -4% | 42% | -7.35% | 7% | 7% | -9.35% | -1% | 3% | 26.1% | 0% | -6% | 50.7% | 37% | -1% | -2.1% | 0% | 4% | 4.25%
CCCc1cc2c(cc1O)CC[C@@H]1[C@@H]2CC[C@]2(C)[C@@H](O)CC[C@@H]12 | -25% | 96% (active) | 86.5% (active) | -30% | 96% (active) | 85.8% (active) | -30% | 98% (active) | 84.5% (active) | -4% | 77% (active) | 88.5% (active) | -33% | 97% (active) | 87.6% (active) | -46% | 96% (active) | 80.7% (active)
Nc1cc2c(nc3c4ccccc4c(N)cc3[n+]2-c2cccc3ccccc23)c2ccccc12 (tested in a mixture with another compound) | 95% (active) | 92% (active) | 89.4% (active) | 62% | 92% (active) | 90.2% (active) | 59% | 94% (active) | 89.2% (active) | 31% | 89% (active) | 84.5% (active) | 61% | 91% (active) | 84.8% (active) | 79% (active) | 91% (active) | 89.8% (active)
O=C(O)C1C(C(=O)Nc2ccc3c(c2)Cc2ccccc2-3)C2(Cl)C(Cl)=C(Cl)C1(Cl)C2(Cl)Cl (stereo not given) | 31% | 99% (active) | 98.4% (active) | 27% | 99% (active) | 98.7% (active) | 47% | 99% (active) | 98.5% (active) | 31% | 99% (active) | 98.3% (active) | 14% | 99% (active) | 98.3% (active) | 46% | 99% (active) | 98.3% (active)
CC1CN(CC2CCCCCCCCCCC2=O)CC(C)O1 (stereo not given) | 59% | 74% (active) | 73.5% (active) | 25% | 45% | 65.5% | 52% | 53% | 83.8% (active) | 62% | 59% | 60.4% | 67% | 79% (active) | 75.8% (active) | 74% (active) | 86% (active) | 69.9%
CN(c1ccccc1)N(C)c1ccccc1 | -1% | 22% | 40.6% | -3% | -1% | -3.45% | -5% | -16% | -17.4% | 8% | 15% | -33.2% | 5% | 5% | -7.8% | 3% | 26% | 4%
Cc1ccc2nc(C[n+]3cccc4ccccc43)ccc2c1 | 96% (active) | 99% (active) | 88.8% (active) | 95% (active) | 100% (active) | 81.1% (active) | 88% (active) | 99% (active) | 99.4% (active) | 92% (active) | 98% (active) | 99% (active) | 96% (active) | 99% (active) | 99.7% (active) | 96% (active) | 99% (active) | 99.5% (active)
CCOC(=O)c1c(SCC#N)n(-c2ccccc2)c(=S)n(-c2ccccc2)c1=O | 12% | 35% | 80% (active) | -7% | 39% | 81.2% (active) | -8% | 48% | 75.3% (active) | -6% | 77% (active) | 78% (active) | 1% | 85% (active) | 88.5% (active) | -11% | 81% (active) | 75.2% (active)
CCOC(=O)c1nnc2cc(-c3ccccc3)nn2c1-c1ccccc1 | 65% | 85% (active) | 51.1% | 35% | 66% | 21.8% | 48% | 80% (active) | 75.2% (active) | 25% | 38% | 41.4% | 45% | 70% (active) | 65.9% | 61% | 90% (active) | 38.6%
CC[N+](C)(CC)CCC(=O)/C=C/c1ccccc1 | 15% | 54% | 87.5% (active) | 11% | 69% | 93% (active) | 5% | 55% | 88.6% (active) | 16% | 49% | 53.1% | 3% | 74% (active) | 76.5% (active) | 11% | 46% | -47.8%
Cn1c(=O)c2c(ncn2-c2ccncc2)n(C)c1=O | -5% | 0% | 11.4% | -4% | -5% | -3.9% | -3% | -7% | 15.9% | -3% | 31% | 73.8% (active) | -9% | -8% | -5.35% | -5% | -2% | 4.8%
OC(CCN1CCOCC1)C1c2ccccc2Cc2ccccc21 (stereo not given) | 6% | 74% (active) | 77.2% (active) | 6% | 29% | -1% | 1% | 91% (active) | 60% | 1% | 30% | -28.3% | 0% | 76% (active) | 46.6% | 9% | 81% (active) | 23.4%
CC1Cc2cc(O)c(O)cc2-c2cc(O)c(O)cc2CC1C (stereo not given) | -6% | 86% (active) | 72.1% (active) | -11% | 89% (active) | 83.8% (active) | -9% | 75% (active) | 80.7% (active) | 7% | 85% (active) | 83.4% (active) | -30% | 93% (active) | 79.4% (active) | -8% | 93% (active) | 83.7% (active)
